A selection: hits, their analogues and other compounds. The true share with any hit is near 2.3%.
CHO-K1 Ca ag: counter-screen for M1 agonists: effect in parental CHO-K1 cells | Fluo-8 calcium fluorescence; scaled to maximal ATP response, vehicle zero | activation, % at 3 µM | actives 0.48% (n = 360,000) | AID 602248, 2012; in the data active means activation above about 15%;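 further: untransfected CHO-K1 host cells lacking M1 receptor as counterscreen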
CHO-K1 Ca antag: counter-screen for M1 antagonists: effect in parental CHO-K1 cells; ATP-induced calcium, Fluo-8 fluorescence; inhibition, % at 3 µM; actives 0.6% (n = 360,000); AID 602250;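 active means inhibition above a per-plate cutoff, the plate's mean sample inhibition plus 3 SD, cut at about 24% in these data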;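 further: 0% = DMSO plus EC80 ATP and 100% = DMSO alone without ATP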
M1 PAM: human M1 muscarinic receptor positive allosteric modulators, primary screen, CHO-K1 cells, Fluo-8 calcium fluorescence, 1536-well. Muscarinic acetylcholine receptor M1 (Homo sapiens), P11229. CHO-K1 hM1, ACh EC20; 0% = ACh EC20, 100% = maximal ACh. activation, % at 3 µM. actives 0.088% (n = 360,000); in the data active means activation above about 19%, passing the limit was not always enough
Target sequence (P11229 whole entry, looked up): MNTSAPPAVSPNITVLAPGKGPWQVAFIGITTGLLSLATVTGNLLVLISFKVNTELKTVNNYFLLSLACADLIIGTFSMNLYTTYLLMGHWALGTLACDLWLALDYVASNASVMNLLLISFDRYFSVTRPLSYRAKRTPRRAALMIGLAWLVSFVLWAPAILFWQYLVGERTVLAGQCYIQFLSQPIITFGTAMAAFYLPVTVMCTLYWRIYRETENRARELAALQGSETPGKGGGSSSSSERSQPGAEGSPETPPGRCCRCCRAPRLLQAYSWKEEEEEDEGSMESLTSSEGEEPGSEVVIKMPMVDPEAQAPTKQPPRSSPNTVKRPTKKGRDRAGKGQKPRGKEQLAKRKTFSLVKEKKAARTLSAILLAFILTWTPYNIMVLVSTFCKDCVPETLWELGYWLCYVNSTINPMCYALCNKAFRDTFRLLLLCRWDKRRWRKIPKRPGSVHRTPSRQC
M1 ag: human M1 muscarinic receptor agonists, primary screen, Fluo-8 calcium fluorescence, CHO-K1 cells, HTS | CHO-K1 hM1, agonist mode; 0% DMSO, 100% acetylcholine EC100 | activation, % at 3 µM | actives 0.33% (n = 360,000);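 active means activation above the run's mean compound activation plus 3 SD, cut at about 16% in these data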;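 further: peak over basal fluorescence ratio within a 140 s kinetic read after compound addition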
M1 PAM parental: nonselective calcium activators in parental CHO-K1 cells, primary screen, counter-screen for M1 PAM project, cell-based, Fluo-8 calcium fluorescence, full deck, 1536-well | ATP EC20; 0% at ATP EC20, 100% at ATP max | AID 602247, 2012 | actives 0.02% (n = 360,000) | activation, % at 3 µM;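 active means activation above the run cutoff, the mean activation of all test compounds plus 3 SD, cut at about 40% in these data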;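 further: peak over basal fluorescence ratio in a 140 s read after ATP addition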
CHRM1 antagonist: human M1 muscarinic receptor antagonists, primary screen, CHO-K1 cells, Fluo-8 calcium fluorescence, 1536-well | CHO-K1 hM1, ACh EC80 antagonist | AID 588852, 2011 | inhibition, % at 3 µM | actives 1.3% (n = 360,000) | Muscarinic acetylcholine receptor M1 (Homo sapiens), P11229;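 active means percent inhibition above its own plate's cutoff, namely the mean of that plate's compound wells plus 3 SD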;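 further: peak over basal fluorescence ratio during 140 s after agonist addition; 0% = ACh EC80 plus DMSO and 100% = DMSO alone without agonist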
* marks the source's active call; other numbers are inactive results.

SMILES	CHO-K1 Ca ag	CHO-K1 Ca antag	M1 PAM	M1 ag	M1 PAM parental	CHRM1 antagonist
Cc1cccc(NC(=O)c2cc3ccccc3oc2=O)c1	0	8	5	0	-20	-12
CCCCn1c(N)c(N(CC)C(=O)c2cc(OC)cc(OC)c2)c(=O)[nH]c1=O	16*	-3	4	-6	6	0
O=C(CNC(=O)c1cccc(Cl)c1)Nc1ccc(F)c(F)c1F	1	1	-4	-7	1	7
O=C(NCc1ccco1)c1ccc(Cl)cc1[N+](=O)[O-]	1	4	2	-7	18	-1
CN(C)S(=O)(=O)c1cccc(NC(=O)CNc2cccc(S(=O)(=O)N3CCCCC3)c2)c1	6	-5	-4	-5	15	2
CCCNC(=O)N1CCN(C(c2ccccc2)c2ccccc2)CC1	0	-8	6	-5	12	-9
CN(CCOc1ccc(Cl)cc1)C(=O)c1cc(-c2ccco2)nc2ccccc12	9	24*	-11	-1	-3	38*
CCOC(=O)N(C)c1c(CC)nc2c(OCc3ccc(F)c(F)c3)cccn12	0	-1	-7	-10	-3	12
O=C(c1ccc2c(c1)OCO2)C1CCCN(Cc2ccc3cccc(F)c3n2)C1 (stereo unspecified)	1	-4	-28	-11	-7	21
O=C(C1=NN[C@@H]2C(=O)N(Cc3ccccc3)C(=O)[C@H]12)c1ccc([N+](=O)[O-])cc1	23*	-7	3	0	22	-2
CCOC(=O)C(=O)N(C)c1c(CC)nc2c(OCc3cc(Cl)cc(Cl)c3)cccn12	0	29*	-5	-9	-17	-5
CC1CC(C)CN(C(=O)COC(=O)c2cc(S(=O)(=O)N3CCOCC3)ccc2F)C1 (stereo unspecified)	0	7	-18	-2	-23	57*
CCC1CCCCN1C/C=C/c1ccccc1[N+](=O)[O-] (stereo unspecified)	1	-13	-20	-8	19	89*
c1ccc(-c2cc(CSc3nc4ccccc4[nH]3)on2)cc1	10	17	-19	4	4	21*
O=C(Nc1ccccc1C(=O)Nc1ccncc1)c1cccc([N+](=O)[O-])c1	2	-16	2	-1	-2	-4
CN(CC(=O)Nc1ccccc1Cl)C(=O)c1cccc(S(=O)(=O)N2CCN(c3ccc(F)cc3)CC2)c1	5	22	-4	7	-15	19
COc1ccc(-c2nc(CN3CCC(C(=O)N4CCOCC4)CC3)c(C)o2)cc1C	0	-5	-1	-14	5	-1
COCCN(CCOC)CC(O)COC(c1ccccc1)c1ccccc1 (stereo unspecified)	1	1	-2	-16	22	-12
CCOC(=O)c1cnc2c(CC)cccc2c1NCCN1CCOCC1	0	23	-26	-9	-11	64*
COc1ccc(C2N(c3ccccc3)C(=S)N3CCCN23)cc1 (stereo unspecified)	0	-4	-22	-9	19	32
COc1cccc(N(C(=O)c2sc(C)nc2C)C(C(=O)NCC2CCCO2)c2ccccc2)c1 (stereo unspecified)	5	27*	11	-1	-5	-17
CCN(CC)CCNC(=O)c1ccc2c(c1)NC(=O)c1ccccc1S2	0	5	4	-12	11	3
O=C(CN1CCN(Cc2ccc(Cl)cc2)C1=O)NCCCN1CCN(c2ccc(F)cc2)CC1	7	-1	-8	-3	6	3
O=[N+]([O-])c1cc(S(=O)(=O)O)cc([N+](=O)[O-])c1NN(c1ccccc1)c1ccccc1	0	-3	2	-6	-9	-2
O=C(COC(=O)/C=C/c1cccc(F)c1)Nc1ccc(Cl)cn1	0	-15	3	-5	11	-3

High-throughput results deposited in PubChem BioAssay by The Scripps Research Institute Molecular Screening Center.
